Laboratory results published in PubChem BioAssay (NCI).
The panel holds about 83,000 compounds, 20% with a hit somewhere; the sample as a whole holds those more often.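 The endpoint reported here, percent growth, reads 100 for growth as untreated, 0 for no net growth and -100 for all cells dead.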 Calls of active or inactive are those of the source. How the source made its calls: active means growth percent below 10; inactive means the rest.

Legend:
Assay in all cases: NCI-60 one-dose screen, 48 h (100 = growth as untreated, 0 = no growth, -100 = all killed)
Conditions in all cases: 10 µM unless noted
NCI-H23 lung = tested on: NCI-H23 lung
NCI-H226 lung = tested on: NCI-H226 lung
HOP-62 NSCLC = tested on: HOP-62 NSCLC
NCI-H460 lung = tested on: NCI-H460 lung
NCI-H522 lung = tested on: NCI-H522 lung
A549/ATCC NSCLC = tested on: A549/ATCC NSCLC
786-0 renal = tested on: 786-0 renal
COLO 205 colon = tested on: COLO 205 colon
DU-145 prostate = tested on: DU-145 prostate
K-562 leukemia = tested on: K-562 leukemia
MALME-3M melanoma = tested on: MALME-3M melanoma
MDA-MB-231 breast = tested on: MDA-MB-231 breast
SF-268 CNS = tested on: SF-268 CNS
SF-295 CNS = tested on: SF-295 CNS
SF-539 CNS = tested on: SF-539 CNS
UACC-257 melanoma = tested on: UACC-257 melanoma
M14 melanoma = tested on: M14 melanoma
HOP-92 NSCLC = tested on: HOP-92 NSCLC
RXF 393 renal = tested on: RXF 393 renal

Measured: growth

Clc1ccc(N2N=C(c3cccc(Nc4ccncc4)c3)CC2c2ccccc2)cc1 (centres undefined)
active: M14 melanoma -55.4%
inactive: NCI-H23 lung 92.6% | NCI-H226 lung 94.5% | HOP-62 NSCLC 92.2% | NCI-H460 lung 98.9% | NCI-H522 lung 80.4% | A549/ATCC NSCLC 93.9% | 786-0 renal 10.9% | COLO 205 colon 73.1% | DU-145 prostate 100% | K-562 leukemia 46% | MALME-3M melanoma 93.5% | MDA-MB-231 breast 93.2% | SF-268 CNS 78.1% | SF-295 CNS 102% | SF-539 CNS 86% | UACC-257 melanoma 101%

CC(=O)CCSc1ccc(OC(C)=O)cc1
inactive: NCI-H23 lung 100% | NCI-H226 lung 101% | HOP-62 NSCLC 98% | NCI-H460 lung 106% | HOP-92 NSCLC 79.8% | NCI-H522 lung 82.3% | A549/ATCC NSCLC 88.3% | 786-0 renal 100% | DU-145 prostate 108% | K-562 leukemia 96.1% | MALME-3M melanoma 115% | MDA-MB-231 breast 91.7% | RXF 393 renal 109% | SF-268 CNS 96.4% | SF-295 CNS 105% | SF-539 CNS 97.3% | UACC-257 melanoma 88.1% | M14 melanoma 103%

O=C1CCCN1c1cccc2cccnc12
inactive: NCI-H23 lung 92.9% | NCI-H226 lung 98.8% | HOP-62 NSCLC 94.4% | NCI-H460 lung 102% | HOP-92 NSCLC 103% | NCI-H522 lung 96% | A549/ATCC NSCLC 99% | 786-0 renal 97.5% | COLO 205 colon 108% | DU-145 prostate 111% | K-562 leukemia 96.4% | MALME-3M melanoma 109% | MDA-MB-231 breast 99% | RXF 393 renal 102% | SF-268 CNS 97.9% | SF-295 CNS 102% | SF-539 CNS 98.9% | UACC-257 melanoma 102% | M14 melanoma 103%

O=C(N/N=C/c1cccc(O)c1)c1ccccc1Nc1cccc(C(F)(F)F)c1
inactive: NCI-H23 lung 96.4% | NCI-H226 lung 76.7% | HOP-62 NSCLC 73% | NCI-H460 lung 102% | HOP-92 NSCLC 63% | NCI-H522 lung 90.3% | A549/ATCC NSCLC 29.1% | 786-0 renal 43.5% | COLO 205 colon 117% | DU-145 prostate 88.7% | MALME-3M melanoma 76.3% | MDA-MB-231 breast 73.8% | SF-268 CNS 69.5% | SF-295 CNS 52.2% | SF-539 CNS 103% | UACC-257 melanoma 64.9% | M14 melanoma 58.8%

CCOC(=O)C1CC(=O)c2cc(OC)c(OC)cc2C1 (centres undefined)
inactive: NCI-H23 lung 101% | NCI-H226 lung 92.6% | HOP-62 NSCLC 96% | NCI-H460 lung 110% | HOP-92 NSCLC 84% | NCI-H522 lung 84.9% | A549/ATCC NSCLC 100% | 786-0 renal 96.2% | COLO 205 colon 127% | DU-145 prostate 111% | K-562 leukemia 88% | MALME-3M melanoma 132% | MDA-MB-231 breast 110% | SF-268 CNS 102% | SF-295 CNS 98.1% | SF-539 CNS 100% | UACC-257 melanoma 87.7% | M14 melanoma 87.8%

Nc1nc(SN=Nc2ccc(S(N)(=O)=O)cc2)c2[nH]cnc2n1
inactive: NCI-H226 lung 37.3% | HOP-62 NSCLC 19.8% | A549/ATCC NSCLC 24.1% | 786-0 renal 15.7% | DU-145 prostate 15% | MALME-3M melanoma 24.6% | MDA-MB-231 breast 16.9% | SF-268 CNS 19.8% | SF-295 CNS 12.6% | SF-539 CNS 14.9% | M14 melanoma 11.1%
active: NCI-H23 lung 8.88% | NCI-H460 lung 4.68% | HOP-92 NSCLC -6.95% | NCI-H522 lung -9.91% | COLO 205 colon -30.6% | RXF 393 renal -6.34% | UACC-257 melanoma 8.28%

O=C(N=Nc1c(O)[nH]c2ccc(F)cc12)c1cc2ccccc2[nH]1
inactive: NCI-H23 lung 97.4% | NCI-H226 lung 94.6% | HOP-62 NSCLC 94.5% | NCI-H460 lung 100% | HOP-92 NSCLC 96.4% | NCI-H522 lung 77.8% | A549/ATCC NSCLC 91.3% | 786-0 renal 97.3% | COLO 205 colon 117% | DU-145 prostate 95.9% | K-562 leukemia 91.7% | MALME-3M melanoma 99.8% | MDA-MB-231 breast 95.1% | RXF 393 renal 104% | SF-268 CNS 88.3% | SF-295 CNS 100% | SF-539 CNS 99.8% | UACC-257 melanoma 106% | M14 melanoma 94.9%

Cc1n[nH]c(C)c1-c1c(C)n[nH]c1C
inactive: NCI-H226 lung 56.2% | HOP-62 NSCLC 34.5% | A549/ATCC NSCLC 11.9% | SF-268 CNS 19.1% | SF-295 CNS 18.8% | UACC-257 melanoma 39.6%
active: NCI-H23 lung 8.62% | NCI-H460 lung -35.1% | HOP-92 NSCLC -3.52% | NCI-H522 lung -8.26% | 786-0 renal 6.23% | COLO 205 colon -21.6% | DU-145 prostate 9.47% | K-562 leukemia 5.03% | MALME-3M melanoma -38.3% | MDA-MB-231 breast -14.5% | RXF 393 renal -47.8% | SF-539 CNS -54.6% | M14 melanoma -4.4%

COc1ccc(C(O)c2cc3c(N)c(C(=O)Nc4ccc(Cl)cc4)sc3nc2C)cc1 (centres undefined)
active: NCI-H460 lung 5.37% | NCI-H522 lung 7.8% | DU-145 prostate 6.92% | K-562 leukemia 3.42% | M14 melanoma 7.86%
inactive: NCI-H23 lung 32.7% | NCI-H226 lung 45.3% | HOP-62 NSCLC 29.2% | HOP-92 NSCLC 49.3% | A549/ATCC NSCLC 29.5% | 786-0 renal 55.2% | COLO 205 colon 13.6% | MALME-3M melanoma 21% | MDA-MB-231 breast 41.8% | SF-268 CNS 42.8% | SF-295 CNS 14.5% | SF-539 CNS 20.7% | UACC-257 melanoma 56.4%

c1ccc(N2N=C(c3cccc(Nc4ccncc4)c3)CC2c2ccc3c(c2)OCO3)cc1 (centres undefined)
inactive: NCI-H23 lung 61.1% | NCI-H226 lung 77.7% | HOP-62 NSCLC 23.5% | HOP-92 NSCLC 25.6% | NCI-H522 lung 17.9% | A549/ATCC NSCLC 21.1% | 786-0 renal 81% | DU-145 prostate 16.4% | MDA-MB-231 breast 37.7% | SF-268 CNS 29.9% | UACC-257 melanoma 27.2% | M14 melanoma 93.1%
active: NCI-H460 lung -48.5% | COLO 205 colon -53% | K-562 leukemia 4.94% | MALME-3M melanoma -22.6% | SF-295 CNS -17.1% | SF-539 CNS 9.86%

Cn1c(COC(=O)NCCn2ccnc2)nc2c(N3CCOCC3)nc(-c3ccccc3)nc21
inactive: SF-295 CNS 18%
active: NCI-H23 lung -74.8% | NCI-H226 lung -53.8% | HOP-62 NSCLC -40.4% | NCI-H460 lung -72.1% | HOP-92 NSCLC -75.2% | NCI-H522 lung -54.7% | A549/ATCC NSCLC -36.2% | 786-0 renal -89.7% | COLO 205 colon -57.3% | DU-145 prostate -89.9% | K-562 leukemia 4.31% | MALME-3M melanoma -93.9% | MDA-MB-231 breast -90.6% | SF-268 CNS -61.6% | SF-539 CNS -99.6% | UACC-257 melanoma -56.7% | M14 melanoma -72.5%

FC(F)(F)c1cccc(Nc2ccccc2)c1
inactive: NCI-H23 lung 94.2% | NCI-H226 lung 97.6% | HOP-62 NSCLC 105% | NCI-H460 lung 104% | HOP-92 NSCLC 101% | NCI-H522 lung 98.6% | A549/ATCC NSCLC 97.3% | 786-0 renal 101% | COLO 205 colon 105% | DU-145 prostate 110% | K-562 leukemia 95.5% | MALME-3M melanoma 99.7% | MDA-MB-231 breast 104% | RXF 393 renal 109% | SF-268 CNS 103% | SF-295 CNS 99.9% | SF-539 CNS 95.5% | UACC-257 melanoma 97.4% | M14 melanoma 106%

O=S(=O)(NCCNc1nccc(-c2c(-c3ccc(F)c(O)c3)nc3occn23)n1)c1ccccc1
active: MALME-3M melanoma -0.538%
inactive: NCI-H23 lung 55.1% | NCI-H226 lung 92.1% | HOP-62 NSCLC 76.9% | NCI-H460 lung 29.7% | HOP-92 NSCLC 43.7% | NCI-H522 lung 55.2% | A549/ATCC NSCLC 45.8% | 786-0 renal 88.5% | COLO 205 colon 40.6% | DU-145 prostate 57.1% | K-562 leukemia 33.6% | MDA-MB-231 breast 27.7% | SF-268 CNS 57% | SF-295 CNS 93.3% | SF-539 CNS 96% | UACC-257 melanoma 25% | M14 melanoma 18.8%

C=C1C(=O)O[C@H]2[C@H]1CC/C(CNC(=O)/C=C/c1ccccc1F)=C\CC[C@@]1(C)O[C@@H]21
inactive: NCI-H23 lung 64.8% | NCI-H226 lung 71.9% | HOP-62 NSCLC 74.5% | NCI-H460 lung 56.2% | A549/ATCC NSCLC 52.9% | MDA-MB-231 breast 16.9% | SF-268 CNS 47.4% | SF-295 CNS 75.1%
active: NCI-H522 lung -73.5% | 786-0 renal -58.4% | COLO 205 colon -45% | DU-145 prostate 4.9% | K-562 leukemia 2.05% | MALME-3M melanoma -43.9% | RXF 393 renal -90.5% | SF-539 CNS -50.4% | UACC-257 melanoma -6.45% | M14 melanoma -32.5%
